# Experimental data from PubChem BioAssay AID1159574 (Broad Institute, 2015).
# Entries with a potency or affinity are not part of this list. The source made the active and inactive calls.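 How the source made its calls: active means growth inhibitors whose fitted half-maximal dose is no more than twice the top valid dose; inconclusive means flat curve with 30 to 70% inhibition, or unreliable fit; inactive means the rest.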
# Assay: P. falciparum Dd2 blood-stage growth inhibition, dose response, SYBR Green fluorescence, erythrocytes, dry powder, set 2 (AID 1159574)
# Conditions: P. falciparum Dd2 in erythrocytes, 72 h; series mostly up to 21 µM
row,Compound,outcome
1,O=C(c1ccccc1F)N1CC(=O)N2[C@@H](CO)[C@@H](c3ccc(-c4cccnc4)cc3)[C@@H]2C1,inactive
2,O=C(c1ccccc1F)N1CC(=O)N2[C@@H](CO)[C@H](c3ccc(-c4cccnc4)cc3)[C@@H]2C1,inactive
